PfHsp90 yeast 2: growth inhibition of PfHsp90-expressing yeast, primary screen, antimalarial PfHsp90 inhibitor project, S. cerevisiae, BacTiter-Glo luminescence, single point, set 2 | BacTiter-Glo ATP, 48 h; yeast lacking PDR1 and PDR3 efflux regulators | 310,000 compounds, 0.32% hits | inhibition, % at 9.4 µM;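 active = every replicate shows inhibition above about 80%, whatever the replicate mean, limit read from the data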;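 also: 0% = DMSO neutral controls and 100% = 20 µM radicicol positive controls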
tim10-1 inh: growth inhibitors of tim10-1 mutant yeast, primary screen, luminescence, uHTS. 330,000 compounds, 2.2% hits. AID 463190, 2010. inhibition, % at 20 µM. S. cerevisiae tim10-1 ts strain growth, BacTiter-Glo, 24 h;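 active = inhibition of at least 40%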;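 also: mutant grown at 25 °C; 0% = DMSO wells with yeast and 100% = wells holding no yeast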
NALP3 yeast inh: NALP3 inflammasome inhibitors in reconstituted yeast, primary screen, luminescence, uHTS | 330,000 compounds, 0.39% hits | AID 2825, 2010 | inhibition, % at 10 µM | Yeast reconstituted NLRP3/ASC/caspase-1, beta-gal luminescence, 24 h;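 active = inhibition of 50% or more; inactive = inhibition below 50%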;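 also: plate controls were induced DMSO wells for no effect and uninduced yeast grown without galactose for full effect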
tim23-1 inh: growth inhibitors of tim23-1 mutant yeast, primary screen, luminescence, uHTS | S. cerevisiae tim23-1 growth, BacTiter-Glo luminescence, 24 h | inhibition, % at 20 µM | 330,000 compounds, 1.3% hits | AID 463212, 2010;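 active = growth inhibition of the mutant yeast at or above 50%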;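 also: temperature-sensitive mutant grown at 25 °C; plate controls were DMSO-treated mutant yeast for no effect and medium wells lacking yeast for full effect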
TIM10 inh: growth inhibitors of isogenic TIM10 control yeast, primary screen, counter-screen for tim10-1 yeast inhibitor project, luminescence, uHTS; 330,000 compounds, 1.4% hits; inhibition, % at 10 µM; S. cerevisiae TIM10 strain growth, BacTiter-Glo luminescence, 24 h;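 active = inhibition of 40% or more at the single tested concentration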;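 also: wild-type TIM10 isogenic control strain grown at permissive 25 °C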
tim10-1 confirm: growth inhibitors of tim10-1 mutant yeast, confirmation, single concentration, luminescence, S. cerevisiae | shares compounds with tim10-1 inh | S. cerevisiae tim10-1 ts strain growth, BacTiter-Glo, 24 h | inhibition, % at 20 µM | 7,400 compounds, 56% hits;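 active = inhibition of yeast growth at or above a set limit in either of two repeat tests at 20 µM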;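 also: tim10-1 mutant grown at permissive 25 °C to find synthetic lethal compounds; 0% = DMSO yeast wells and 100% = medium wells without yeast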
Starred values were filed as active, the others as inactive. Sampled rows, rich in hits. Any-hit rate of the full collection: about 3.7%.

`CCOC(=O)C(=CNc1cc(C)nn1-c1ccc(Cl)cc1)C(=O)OCC` gave PfHsp90 yeast 2 9, tim10-1 inh 24, NALP3 yeast inh 9, tim23-1 inh -9 and TIM10 inh 14.
COc1ccc(S(=O)(=O)N2CCN(c3nn(C)c(=O)n(C)c3=O)CC2)cc1 was read as PfHsp90 yeast 2 15, tim10-1 inh 29, NALP3 yeast inh 31, tim23-1 inh 14 and TIM10 inh 9.
`CC(C)c1ccc(O)c(NC(=S)NC(=O)c2ccc3c(c2)OCO3)c1` gave PfHsp90 yeast 2 -60, tim10-1 inh 36, NALP3 yeast inh 28, tim23-1 inh 20 and TIM10 inh 28.
For O=C(Nc1ccc(NC(=O)c2cccs2)cc1)c1cccs1 the results were PfHsp90 yeast 2 10, tim10-1 inh -45, NALP3 yeast inh 2, tim23-1 inh -3 and TIM10 inh -7.
CNC(=O)COC(=O)/C=C/c1cn(-c2ccccc2)nc1-c1ccc2c(c1)OCCO2 was read as tim10-1 inh 41*, NALP3 yeast inh 2, tim23-1 inh 11, TIM10 inh 21 and tim10-1 confirm 29*.
For CC12CCC(O)CC1=CCC1C2CCC2(C)C3=NN=CC3CC12 (stereo not given) the results were PfHsp90 yeast 2 -112.
Screening CCC1=Nc2cc(C(=O)N3CCCCC3)ccc2Sc2ccc(C)cc21 returned PfHsp90 yeast 2 3, tim10-1 inh 8, NALP3 yeast inh 17, tim23-1 inh 8 and TIM10 inh 8.
`COc1ccccc1OCCn1cc(C=O)c2ccccc21` gave PfHsp90 yeast 2 -22, tim10-1 inh 24, NALP3 yeast inh 23, tim23-1 inh 30 and TIM10 inh 4.
For CC1(c2ccc(OC(F)F)cc2)NC(=O)N(CC(=O)Nc2cccc(S(N)(=O)=O)c2)C1=O (stereo not given) the results were PfHsp90 yeast 2 -5, tim10-1 inh -5, NALP3 yeast inh -12, tim23-1 inh 4 and TIM10 inh -11.
Screening Cc1ccc2oc(C(=O)N3CCN(CC(=O)NC(C)C)CC3)c(C)c2c1 returned PfHsp90 yeast 2 -11, tim10-1 inh -6, NALP3 yeast inh 14, tim23-1 inh -4 and TIM10 inh -6.
NS(=O)(=O)c1ccc(NC(=O)COC(=O)CCc2ccc(S(=O)(=O)N3CCOCC3)cc2)cc1 was read as PfHsp90 yeast 2 -19, tim10-1 inh -7, NALP3 yeast inh 9, tim23-1 inh 8 and TIM10 inh -5.
Screening CCOC(=O)[C@H]1[C@H]2COc3ccc(Cl)cc3[C@@H]2N2C(=O)c3cc(F)ccc3NC(=O)[C@@]12C returned PfHsp90 yeast 2 21, tim10-1 inh 18, NALP3 yeast inh 13, tim23-1 inh 4 and TIM10 inh -4.
O=C(Nc1ccc(F)cc1)c1cccc2c1C(=O)N(CC1CCCO1)C2 (stereo not given) was read as PfHsp90 yeast 2 14, tim10-1 inh 18, NALP3 yeast inh 27, tim23-1 inh 16 and TIM10 inh 7.
Screening O=C(c1cc2ccccc2o1)N1CCN(S(=O)(=O)c2ccccc2)CC1 returned PfHsp90 yeast 2 22, tim10-1 inh 43*, NALP3 yeast inh -31, tim23-1 inh 34, TIM10 inh 12 and tim10-1 confirm 27.
O=C(O)c1ccc(NC(C(=O)c2ccccc2)c2ccccc2)cc1 (stereo not given) was read as PfHsp90 yeast 2 -25.
Screening CCCCCCCSc1nsc(N)n1 returned tim10-1 inh 45*, NALP3 yeast inh 32, tim23-1 inh 43, TIM10 inh 24 and tim10-1 confirm 21.
Screening CCCn1c2c(c(O)c(C(=O)Nc3ccc(OCC)cc3)c1=O)CCCC2 returned PfHsp90 yeast 2 11, tim10-1 inh -4, NALP3 yeast inh 20, tim23-1 inh 4 and TIM10 inh 8.
For N/C(=N\OC(=O)CCCc1ccccc1)c1ccc([N+](=O)[O-])cc1 the results were PfHsp90 yeast 2 -12, tim10-1 inh 46*, NALP3 yeast inh -3, tim23-1 inh 32, TIM10 inh 24 and tim10-1 confirm 52*.
Screening Cc1ccc(NC(=S)Nc2cccnc2)c(S(=O)(=O)N2CCCCC2)c1 returned tim10-1 inh 17, NALP3 yeast inh -8, tim23-1 inh 16 and TIM10 inh -27.
Screening COc1ccc2nc(NC(=O)C3=NN(c4ccccc4)C(=O)CC3)sc2c1 returned PfHsp90 yeast 2 -4, tim10-1 inh 43*, NALP3 yeast inh 16, tim23-1 inh 23, TIM10 inh 16 and tim10-1 confirm 27.
Screening O=C(NCc1ccccc1)c1ccc(NC(=O)C2CCC2)cc1 returned PfHsp90 yeast 2 23.
O=C(OC1CCCCC1=O)c1cc(Cl)ccc1[N+](=O)[O-] (stereo not given) was read as PfHsp90 yeast 2 2, tim10-1 inh 45*, NALP3 yeast inh 12, tim23-1 inh 44, TIM10 inh 19 and tim10-1 confirm 39*.
Screening N=C(N)c1ccc(/C=C/c2ccc(C(=N)N)cc2O)cc1 returned PfHsp90 yeast 2 -9, tim10-1 inh 56*, NALP3 yeast inh 16, tim23-1 inh 38, TIM10 inh -22 and tim10-1 confirm 70*.
For Cc1cccc(Nc2nnc(SCC3CCCCO3)s2)c1C (stereo not given) the results were PfHsp90 yeast 2 5, tim10-1 inh 48*, NALP3 yeast inh 13, tim23-1 inh 39, TIM10 inh 9 and tim10-1 confirm 33*.
`CCOc1ccccc1NC1=C(Cl)C(=O)N(Cc2ccccc2)C1=O` gave PfHsp90 yeast 2 -8, tim10-1 inh 44*, NALP3 yeast inh 10, tim23-1 inh -3, TIM10 inh 24 and tim10-1 confirm 21.
CCCC(c1nnnn1Cc1cccs1)N1CCN(C)CC1 (stereo not given) was read as PfHsp90 yeast 2 12, tim10-1 inh 15, NALP3 yeast inh 9, tim23-1 inh 15 and TIM10 inh 4.
`CCCOc1ccc(N2C(=O)CC(SCCN)C2=O)cc1` (stereo not given) gave PfHsp90 yeast 2 -20, tim10-1 inh 42*, NALP3 yeast inh 7, tim23-1 inh 9, TIM10 inh 6 and tim10-1 confirm 24.

Screening data from PubChem.
